# Screens as filed in PubChem.
# An excerpt weighted towards active compounds, which were near 2.1% of everything screened.
# COUP-TFII inh: NR2F2 (human) inhibition, primary screen; P24468; HEK293T NGFI-A luciferase reporter, luminescence; inhibition, % at 8.6 µM; AID 686940; actives 0.7% (n = 370,000);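 active = inhibition above a per-plate cutoff, mean inhibition of test wells between control levels plus 3 SD, cut at about 38% in these data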;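 note: cells cotransfected with COUP-TFII expression vector driving the NGFI-A reporter; 0% = median of COUP-TF2 test wells and 100% = reporter-only cells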
# GalR3 antagonist: antagonists of human GalR3. HEK293 GalR3-CNG cAMP membrane potential fluorescence; galR3 body fused to GalR1 C-terminus. inhibition, % at 3 µM. actives 0.44% (n = 360,000). AID 651719;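 active = inhibition above the screen-wide average plus 3 SD, cut at about 13% in these data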;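 note: forskolin and galanin both at EC90 stimulate the cells; cAMP rise reported by CNG channel membrane potential dye signal; 0% = forskolin plus galanin with DMSO and 100% = forskolin alone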
# Target sequence (O60755 1-299 limits assumed): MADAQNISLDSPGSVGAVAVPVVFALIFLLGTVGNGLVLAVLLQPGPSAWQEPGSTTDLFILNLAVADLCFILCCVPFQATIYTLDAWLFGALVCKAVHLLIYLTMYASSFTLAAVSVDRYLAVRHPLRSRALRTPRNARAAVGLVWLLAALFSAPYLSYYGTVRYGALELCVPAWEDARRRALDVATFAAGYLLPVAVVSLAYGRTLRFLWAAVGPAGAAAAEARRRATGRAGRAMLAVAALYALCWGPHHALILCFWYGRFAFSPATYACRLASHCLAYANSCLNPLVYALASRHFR
# aDG glyco act: alpha-DG glycosylation activation; actives 0.22% (n = 360,000); AID 624168; activation, % at 10 µM; Pro5-aDG cells, alpha-DG glycosylation AlphaScreen (IIH6); 0% Pro5, 100% B10-LARGE cell signal;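 active = activation of at least 8% versus controls, or a plate z-score of at least 8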;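 note: Pro5 are CHO cells carrying HIG-tagged alpha-DG that lacks glycosylation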
# Gli-Sufu block: blocks Gli-Sufu signaling in a luciferase reporter | actives 0.74% (n = 340,000) | AID 588413 | Sufu-KO-LIGHT fibroblasts, Gli luciferase reporter luminescence | inhibition, % at 5 µM;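 active = inhibition above about 55%, limit read from the data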;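 note: 0% = DMSO-treated cells and 100% = wells with medium but no cells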
# Env fusion inh: HIV envelope-mediated fusion inhibition; HeLa-JRFL Env/CEM21 cell fusion, luciferase; inhibition, % at 12.3 µM; actives 1.1% (n = 360,000);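 active = mean replicate inhibition score of at least 50 and every replicate individually at or above 50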;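 note: 0% = plate neutral controls and 100% = maraviroc near 300 nM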
# aDG conf: confirmation of alpha dystroglycan glycosylation activators | shares compounds with aDG glyco act | Pro5-aDG cells, alpha-DG glycosylation, IIH6 AlphaLISA; scaled to LARGE-overexpressing B10 cells as 100% | activation, % at 10 µM (by protocol) | actives 17% (n = 600);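 active = activation of at least 7% in one or more replicates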;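 note: cells exposed to compound for two days before detection; 0% = DMSO-treated Pro5 cells and 100% = DMSO-treated B10-LARGE cells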
# Active calls of the source: *; / = no result shown; [ ] = remark or other dose.
SMILES,COUP-TFII inh,GalR3 antagonist,aDG glyco act,Gli-Sufu block,Env fusion inh,aDG conf
CCC(C)Sc1nc2c(cnn2-c2ccccc2)c(=O)[nH]1 (configuration not stated),4,6,7.7*,0,0,0
CCOc1ccc(-n2cc(C(=O)N3CCCCCC3)c3cc(OC)c(OC)cc3c2=O)cc1,5,-4,5.5*,-1,-8,9.9*
C[C@@H]1CCCCO[C@@H](CN(C)C(=O)c2ccccc2)[C@H](C)CN([C@@H](C)CO)C(=O)c2cc(NC(=O)c3ccccc3)ccc2O1,/,/,/,/,-3[16.7 µM],/
COCC(=O)Nc1ccc2c(c1)C(=O)N(C)[C@H]1CC[C@H](CC(=O)Nc3ccccc3)O[C@@H]1CO2,/,/,/,/,-25[16.7 µM],/
O=C(Nc1ccc(Cl)cc1)N1CCCN(Cc2ccc(F)cc2)C1,-21,-7,7.8*,12,28,1
C[C@@H]1CCCCO[C@@H](CN(C)Cc2ccc(Cl)c(Cl)c2)[C@@H](C)CN([C@@H](C)CO)C(=O)c2cc(NC(=O)C3CCCCC3)ccc2O1,/,/,/,/,-14[16.7 µM],/
Cc1ccc(S(=O)(=O)Nc2ccc3c(c2)C(=O)N([C@H](C)CO)C[C@@H](C)[C@H](CN(C)S(C)(=O)=O)O3)cc1,/,/,/,/,-7[16.7 µM],/
CCCCN(CC)CCCNC(=O)c1cn(CC)c2ccc(S(=O)(=O)N3CCc4ccccc4C3)cc2c1=O,-4,0,8.5*,41,-7,2
COc1ccc(S(=O)(=O)N(C(C)=O)c2ccc(OC(C)=O)c3ccccc23)cc1[N+](=O)[O-],-17,4,11*,13,6,2
C[C@H](CO)N1C[C@H](C)[C@@H](CN(C)C(=O)Nc2ccc3c(c2)OCO3)Oc2ccc(NS(=O)(=O)c3cn(C)cn3)cc2C1=O,0,-4,6.4*,10,-16,2
CC(C)c1ccccc1NC(=O)Nc1nc(C(N)Cc2ccc(C(F)(F)F)cc2)cs1 (configuration not stated),-1,-8,-1,/,-13,/
COc1ccc(C(=O)NC(=S)N2CCCCC2)cc1,-19,0,3.6*,-9,-34,-1
COc1cccc(CN2CC(C(=O)N(C)Cc3[nH]c4ccccc4c3C)CCC2=O)c1 (configuration not stated),-4,3,0,-7,1,/
O=C(Nc1ccc(O)c(-c2nc3ccccc3o2)c1)C1(c2ccc(Cl)cc2)CCCC1,11,1,0,1,31,/
O=C(CCc1ccccc1)NC(NC(=S)Nc1cccc(Cl)c1)C(Cl)(Cl)Cl (configuration not stated),6,-4,7.2*,3,/,0
COc1cc(C(=O)N/N=C(\C)c2ccccn2)cc(OC)c1OC,-66,1,0,50,-17,/
CN(C)C(=O)c1cn(-c2ccccc2)nc1-c1cccs1,2,-4,62*,2,-13,0
CNC(=O)C[C@H]1CC[C@@H]2[C@H](COc3ccc(NC(=O)c4ccc(C(F)(F)F)cc4)cc3C(=O)N2C)O1,/,/,/,/,-2[16.7 µM],/
COc1cccc(S(=O)(=O)NCc2ccc(C(=O)Nc3cccc(Cl)c3)cc2)c1,37,-5,4.7*,11,/,1
CN(C)CCCNC(=O)C[C@H]1C[C@H](C(=O)N2CCOCC2)[C@@]2(C)c3[nH]c4ccc(Cl)cc4c3CCN2C1=O,0,3,5.2*,3,-22,-1
O=C(CCN1CCCCC1)c1ccccc1,6,-6,4.7*,3,/,0
Cc1ccc(NC(=O)Nc2ccc(C(=O)N3CCOCC3)cc2)cc1,7,-3,0,-5,-9,/
CN(CC(=O)Nc1ccc(Cl)c(C(F)(F)F)c1)C(=O)c1cccs1,-7,-6,0,19,2,/
Cc1c(Cl)ccc2c(C(N)=O)cc(-c3ccccn3)nc12,23,-3,4.1*,1,5,1
O=C(N[C@@H]1CCC(=O)N(CC[C@H](Sc2ccc(Br)cc2)c2ccccc2)CC1)OCc1ccccc1,7,-8,9.1*,0,-49,1
SMILES,COUP-TFII inh,GalR3 antagonist,aDG glyco act,Gli-Sufu block,Env fusion inh,aDG conf
O=C(CN1C(=O)c2ccc(Br)cc2C1=O)NCC1CCCO1 (configuration not stated),4,-3,5.5*,-1,-2,1
CCNc1nc(SC(C)C(=O)OC)nc(N2CCOCC2)n1 (configuration not stated),-12,0,66*,-5,23,-1
CC(=O)Oc1ccc(N(C(C)=O)S(=O)(=O)c2ccc(C)cc2C)c2ccccc12,12,-3,4.9*,/,-39,3
O=C(c1ccccc1OC(F)F)N1CCN(S(=O)(=O)c2ccc3c(c2)OCCCO3)CC1,-3,-4,14*,1,/,0
O=C(C[C@@H]1C[C@H]2c3cc(NC(=O)CC4CC4)ccc3O[C@H]2[C@H](CO)O1)NCC1CC1,/,/,/,/,-29[16.7 µM],/
C=CCNC(=O)c1ccccc1NS(=O)(=O)c1ccc(SC)cc1,-11,-2,0,0,8,/
Cc1ccc(S(=O)(=O)N[C@@H]2CC[C@@H](CC(=O)NCCN3CCCCC3)O[C@@H]2CO)cc1,/,/,/,/,-13[16.7 µM],/
CC(C)N1CCN(c2ccc(OCC3COC(Cn4cncn4)(c4ccc(Cl)cc4Cl)O3)cc2)CC1 (configuration not stated),10,-1,21*,11,17,9.9*
C/C(=N/NC(=O)C(O)(c1ccccc1)c1ccccc1)c1ccc([N+](=O)[O-])o1,4,-9,8.2*,-9,9,3.7*
Cc1ccc(/C=N/NC(=O)C2(C)CC2(Br)Br)cc1 (configuration not stated),10,1,0,-15,5,/
O=C(Nc1ccc(F)c(Cl)c1)C1CCCN(C2=NS(=O)(=O)c3ccccc32)C1 (configuration not stated),-6,0,0,8,/,/
COCC1CCN(C(=O)c2cc(COc3ccc4ncccc4c3)on2)CC1,19,-6,6.7*,27,38,-1
CC(C)(C#N)Cc1cc(CC(C)(C)C#N)cc(C(C)(C)C)c1,7,-1,0,-2,33,/
C/C=C/c1ccc2c(c1)O[C@H](CN(C)Cc1ccc(C(=O)O)cc1)[C@H](C)CN([C@@H](C)CO)S2(=O)=O,/,/,/,/,-2[16.7 µM],/
Cc1ccccc1CC1(C)C(=O)Nc2ccc(S(=O)(=O)NC3CCCCC3)cc21 (configuration not stated),18,-9,0,/,17,/
Cc1ccnc(NC(c2ccccc2)c2ccc3cccnc3c2O)c1 (configuration not stated),12,-1,1,-7,-19,/
CN1CCN(C(=O)C[C@H]2C[C@H]3c4cc(NC(=O)Nc5ccccc5)ccc4O[C@H]3[C@H](CO)O2)CC1,/,/,/,/,10[16.7 µM],/
CCc1ccc(/C=C2\SC(=S)N(CCCC(=O)Nc3ccccc3C(=O)O)C2=O)cc1,-6,-8,0,7,-60,/
C[C@@H]1CCCCO[C@H](CN(C)C(=O)Nc2ccc(C(F)(F)F)cc2)[C@@H](C)CN([C@H](C)CO)C(=O)c2cc(NS(=O)(=O)c3cn(C)cn3)ccc2O1,/,/,/,/,-3[16.7 µM],/
